Laboratory results as given in PubChem BioAssay.

System: Sonic hedgehog protein (Shh)
Assay: Sonic hedgehog microarray binding compounds – biochemical, small-molecule microarray, 635/667 nm fluorescence, primary screen (AID 1151);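 further: Shh protein binding to compounds spotted on small-molecule microarray slides; score combines spot fluorescence intensity with signal-to-noise across triplicate slides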
Details: 635 nm fluorescence, higher = more signal

SMILES	composite z-score
CC[C@@H]1C=C(C(=O)O)[C@H](c2ccc(Br)cc2)N1S(=O)(=O)c1ccc(C)cc1	0.248
O=C1c2ccccc2[C@](Cc2ccccc2I)(C(=O)NCCN2CCOCC2)[C@H](c2ccc(CO)cc2)N1Cc1ccccc1Cl	1.43
COC(=O)[C@@]1(Cc2ccc(OC)cc2)[C@H]2c3cc(C(=O)N4CCCC4)n(CCN4CNCC4=O)c3C[C@H]2CN1C(=O)c1ccccc1	-1.14
COC(=O)[C@@]1(Cc2ccc(OC)cc2)[C@@H]2C(=CC(=O)[C@H]2CC(=O)C(=O)N2CCCC2)CN1C(=O)c1ccccc1	-1.35
C=CCNC(=O)[C@@H]1[C@H]2C(=O)O[C@H](c3ccccc3)[C@H](c3ccccc3)N2[C@H](c2ccc(O)cc2)[C@@]12C(=O)N(C(=O)OCCOC)c1ccc(C#CCNC(N)=O)cc12	1.45
Cc1ccc(S[C@]2(C(=O)NCCCN(C)C)CC(=O)N(Cc3cc(C(F)(F)F)cc(C(F)(F)F)c3)[C@@H]2c2ccc(CO)cc2)cc1	-0.664
COc1ccc([Si](C)(C)[C@H]2[C@H](CCO)O[C@@]3(C(=O)N(Cc4ccc(N(C=O)c5ccccc5)cc4)c4ccccc43)[C@@H]2C)cc1	0.399
[N-]=[N+]=Nc1ccccc1[C@H]1OC(c2ccc(OCCCO)cc2)=N[C@@]1(CCS(=O)(=O)c1ccccc1)C(N)=O	0.176
NC(=O)NCC#Cc1ccc2c(c1)[C@]1(C(=O)N2)[C@H](c2ccccc2OCCO)N2[C@H](c3ccccc3)[C@H](c3ccccc3)OC(=O)[C@H]2[C@@H]1C(=O)Nc1nc2ccccc2s1	0.812
CCCC=C(CCC)[C@@H](NC(=O)c1cccs1)c1ccc(C(F)(F)F)cc1	1.18
CN(C)C(=O)[C@]1(Cc2ccccc2N=[N+]=[N-])N=C(c2ccc(OCCCO)cc2)O[C@@H]1c1ccccc1N=[N+]=[N-]	0.428
COC(=O)[C@@]1(Cc2ccc(OC)cc2)[C@H]2c3cc(C(=O)N(C)C)n(Cc4ccccn4)c3C[C@H]2CN1C(=O)c1ccccc1	-0.403
COC(=O)[C@@]1(Cc2ccc(F)cc2)[C@H]2c3cc(C(=O)N4CCCC4)n(CCCNc4ncc(C(F)(F)F)cc4Cl)c3C[C@H]2CN1C(=O)c1ccccc1	-0.516
O=C(CS)NCCCCCCNC(=O)[C@@H]1C[C@@H]2C(=O)NCC(=O)N2[C@@H]1c1cccc(OCCO)c1	0.88
CCOC(=O)C[C@H]1[C@H](OC(=O)c2ccccc2-c2ccccc2)[C@@H](NC(=O)CC(C)C)c2cc(OCCCO)ccc2N1C(=O)Cc1ccc(OC)cc1	0.222
COc1ccc([C@H]2OC[C@@H]3C[C@@H](Cc4ccccc4)C(=O)N32)cc1	1.33
COc1ccc(CCNC(=O)[C@@]2(C)c3ccccc3C(=O)N(C(C)C)[C@H]2c2ccc(CO)cc2)cc1	0.794
C=CCOC(=O)[C@@H]1[C@H]2C(=O)O[C@H](c3ccccc3)[C@H](c3ccccc3)N2[C@H](c2ccc(OCCOC(=O)[C@@H]3C[C@@H]4C(=O)NCC(=O)N4[C@@H]3c3ccc(O)cc3)cc2)[C@@]12C(=O)Nc1ccc(I)cc12	1.53

SMILES	composite z-score
O=C1C[C@@](C(=O)NCCN2CCOCC2)(c2ccc([N+](=O)[O-])cc2)[C@@H](c2ccc(CO)cc2)N1CC12CC3CC(CC(C3)C1)C2	1.37
COCCOC(=O)N1C(=O)[C@@]2(c3cc(C#CCC(C(=O)OC)C(=O)OC)ccc31)[C@H](C(=O)Nc1nc3ccccc3s1)[C@H]1C(=O)O[C@H](c3ccccc3)[C@H](c3ccccc3)N1[C@@H]2c1ccccc1OCCO	1.13
COC(=O)[C@@]1(Cc2ccccc2)[C@H]2c3cc(C(=O)N(C)C)n(Cc4ccsc4Br)c3C[C@H]2CN1C(=O)c1ccccc1	-1.21
CC1CC/C=C\[C@H]2OC34C=CCN(C(C)(C)C)C(=O)[C@H]3N(CCO)C(=O)[C@@H]4C2C(=O)O1 (stereo partly specified)	-0.0338
C=C(CCCC)/C(=C/C[C@@H](OC(C)=O)c1ccc(OCCO)cc1)c1cnc2ccccc2c1	1.77
CC(C)C(O)C1C=CC2C(=O)N(c3ccccc3)C(=O)C2N1Nc1ccc([N+](=O)[O-])cc1 (stereo unspecified)	-0.688
C=C(COC)/C(=C/C[C@H](OC(C)=O)c1ccc(CO)o1)c1cc(C(=O)OC)ccc1OC	0.756
COC(=O)[C@@]1(Cc2ccc(OC)cc2)[C@H]2c3cc(C(=O)N(C)C)n(C)c3C[C@H]2CN1C(=O)c1ccccc1	0.418
CCOC(=O)[C@H]1C/C=C/C[C@H](C(=O)OCC)C(=O)O[C@H]2[C@@H](OC)O[C@H](CO)[C@@H](OC(=O)c3c(OC)cccc3OC)[C@@H]2OC1=O	1.44
CC(C)NC(=O)[C@@]1(c2ccc([N+](=O)[O-])cc2)CC(=O)N(C2CCCCC2)[C@@H]1c1ccc(CO)cc1I	-0.241
CN1C(=O)C2C=CC(C(O)c3ccc([N+](=O)[O-])cc3)N(N3CCCCC3)C2C1=O (stereo unspecified)	-0.041
COCCOC(=O)N1C(=O)[C@@]2(c3cc(C#CCNC(N)=O)ccc31)[C@H](C(=O)N1CCN(c3ncccn3)CC1)[C@H]1C(=O)O[C@H](c3ccccc3)[C@H](c3ccccc3)N1[C@@H]2c1ccc(OCCO)cc1	0.911
O=C1NC(=O)C2C1C=CC(C(O)c1cc(C(F)(F)F)cc(C(F)(F)F)c1)N2Nc1ccccn1 (stereo unspecified)	0.87
COCCOC(=O)N1C(=O)[C@@]2(c3ccccc31)[C@H](C(=O)N1CCc3cc(OC)c(OC)cc3C1)[C@H]1C(=O)O[C@H](c3ccccc3)[C@H](c3ccccc3)N1[C@@H]2c1ccc(OCCO)cc1	1.41
COC(=O)C(CC#Cc1ccc2c(c1)[C@]1(C(=O)N2)[C@H](C(=O)Nc2nc3ccccc3s2)[C@H]2C(=O)O[C@H](c3ccccc3)[C@H](c3ccccc3)N2[C@@H]1c1ccccc1OCCO)C(=O)OC	1.03
CN1C(=O)C2C=CC(C(O)c3ccccc3)N(N(c3ccccc3)c3ccccc3)C2C1=O (stereo unspecified)	0.522
COC(=O)[C@@]1(CCS(=O)(=O)c2ccccc2)N=C(c2ccc(OCCCO)cc2)O[C@H]1c1ccccc1CN=[N+]=[N-]	0.281
COC(=O)[C@H](Cc1ccccc1)N1CC2=C[C@@H](C3CC3)n3c(=O)n(C)c(=O)n3[C@H]2[C@@H]1[C@@H](O)Cc1ccccc1	1.4
